# Where “and” joins values, the source holds several entries; their conditions need not be identical. Equal values may be shown once. The campaign covered roughly 150,000 compounds. About 540 (0.36%) showed an effect of 50% or more. The sample as a whole holds a higher share of strong results than the screen did.
# System: Plasmodium falciparum
# Test: Primary screen in NF54 nanoGlo assay, in single point, at 2uM, 72h; a lower Z score goes with more inhibition
# Type: functional, Erythrocyte
# Settings: timepoint 72 hour
Compound,% Inhibition,Z score,Z score (2 µM)
Cn1cccc(C(=O)N2CCC(c3nnc(C(F)(F)F)o3)CC2)c1=O,-12%,1.33,–
Cc1nc(Nc2ccc3c(c2)OCCO3)cc(-c2ccccc2)n1,5%,-0.89,–
c1[nH]nnc1CCN1CCOC[C@@H]1CC1CCOCC1,5%,-1.02,–
O=C(Nc1ccc(Cl)cn1)c1cccc2ccccc12,-6%,1.15,–
C[C@H]1CCc2c(cnc3c(C(=O)NCc4ccccc4)cnn23)C1,33%,0.71,–
O=C(Cc1ccc(N(Cc2cccc(F)c2)C(=O)C2CCCC2)cc1)NCCN1CCCC1,25%,-2.85,–
NC1CC(c2cc(NCc3cccnc3)nc(C3CC3)n2)C1 (stereo unspecified),15%,-2.04,–
Cc1ccc(CN2CCN(CC(=O)Nc3cc(C)on3)C(=O)C2=O)cc1,0%,-0.03,–
CCN1C[C@H](Nc2ncccc2C#N)[C@@H](OC)C1,-13%,1.15,–
O=C(Nc1cc(F)cc(F)c1)N1CC[C@H](Cc2ccncc2)C1,-5%,0.93,–
CCCOc1ccc(C2C3C(=O)N(c4cccc5ccccc45)C(=O)C3ON2c2ccccc2)cc1OC (stereo unspecified),-14%,1.48,–
OC1=Nc2c(ncn2-c2cccnc2)[C@@H](c2ccc(F)c(F)c2)C1,0%,-0.05,–
CNc1cccc(C(=O)Nc2nncs2)n1,-13%,1.62,–
CC1CCN(c2nccnc2Oc2ccc(C(=O)NCc3ccco3)cc2)CC1,-1%,0.13,–
Cc1ccc(O)c(CNCC2(c3ccccc3Cl)CCOCC2)n1,98%,-10.48,–
O=C(NC1CCCC1)[C@@H](c1ccccc1)N1CCS(=O)(=O)CC1,7%,-0.84,–
CCc1cc(C(=O)N2CC[C@@]3(CCCN(Cc4cccc(OC)c4)C3)C2)on1,-5%,0.79,–
CC(=O)N(CC[C@]1(Cc2ccccc2Cl)CCOC(C)(C)C1)Cc1ccco1,32%,1.22,–
Cn1nnc(CNC[C@H](O)c2ccc(Cl)c(Cl)c2)n1,5%,-1.08,–
O=C1CCCN1[C@H]1CCCN(S(=O)(=O)CC2CCCCC2)CC1,-7%,1.12,–
COc1ccc(-c2cc(C(=O)N[C@H]3CCN(c4ccc(=O)[nH]n4)C3)c(C)n2C)cc1,82%,-5.36,–

Compound,% Inhibition,Z score,Z score (2 µM)
COC(=O)c1ccc(C[N+]2(C[C@H]3COC4(CCCCC4)O3)CCCC2)cc1,-5%,–,0.44 and 0.65
Cc1noc(CCCC(=O)N2CCN(C3CCCC3O)CC2)n1 (stereo unspecified),-26%,3,–
COCCN1CCC(CN(Cc2ccncc2)Cc2cc(C)c(C)o2)CC1,-30%,4.08,–
CC(C)(C)CN1C[C@@H](NC(=O)COc2ccc3c(c2)OCO3)CC1=O,-1%,0.23,–
c1ccc2c(C(c3c[nH]c4ccccc34)c3c[nH]c4ccccc34)c[nH]c2c1,-27%,3.19,–
O=C(Cn1cc(-c2ccccc2)ncc1=O)NC[C@@H]1CCCN2CCCC[C@H]12,-8%,0.97,–
O=C(NCCN1CCCCC1)c1n[nH]c2c1CCc1ccccc1-2,52%,-0.47,–
CCC(=O)Nc1c(S(=O)(=O)c2ccccc2)c2nc3ccccc3nc2n1[C@@H](C)c1ccccc1,-14%,1.29,–
Cc1cc(C(=O)N2CCOC3(CCS(=O)(=O)CC3)C2)c(C)s1,-13%,1.28,–
CCN(CC)Cc1cn2ccccc2c1C#N,-12%,1.72,–
COCCCCC(=O)N1CCC[C@H](N)[C@@H]1c1ccccc1OC,4%,-0.43,–
CN1CCN(Cc2cc3cc4c(cc3nc2-c2ccc(Cl)cc2)OCO4)CC1=O,53%,-6.77,–
CNC(=O)[C@@H]1C[C@@H](NCc2ccc(C(F)(F)F)cc2)CN1CC(c1ccccc1)c1ccccc1,2%,-0.22,–
CN1CCN(S(=O)(=O)N[C@@H](CO)c2ccc(F)cc2)CC1,-12%,2.47,–
CN(Cc1ncc(-c2ccccc2)o1)c1ccccc1,-6%,0.5,–
Cc1cccc2[nH]c(COCC(=O)NC[C@H]3CCCN(C)C3)nc12,14%,-1.8,–
Cc1cccc(OCC(=O)Nc2cc(-c3noc(C)n3)sc2C)c1,-14%,2.32,–
CCCCN(CCCNC(=O)[C@H]1CCCN(c2ncnc3onc(C)c23)C1)Cc1ccccc1,5%,-0.69,–
C[C@@H](CNc1nc(-c2ccccc2)nc2nc(-c3ccc(Cl)cc3)oc12)N1CCCCC1,79%,-10.9,–
Cc1csc(S(=O)(=O)N2CC[C@H](n3cccn3)C2)c1,82%,1.47,–
COc1ccc(-c2nc3c(cnn3C3CCN(C)CC3)[nH]2)cn1,-7%,0.9,–

Compound,% Inhibition,Z score,Z score (2 µM)
COc1ccc(C(=O)Nc2ccc3nc(N4CCC(C)CC4)cc(C)c3c2)cc1OC,7%,-1.1,–
CNc1nc(NCCc2ccccc2)nc2ccccc12,83%,-8.48,–
Cc1cc(N2CCC[C@H](CNC(=O)CN3CCOCC3)C2)nc2cc(F)ccc12,-15%,1.9,–
CC1(C)C(CNC(=O)CCn2cc(C(N)=O)c(=O)[nH]c2=O)C1(C)C,19%,-2.23,–
CCOc1nc(-c2cccc(F)c2)n(-c2ccc(NC(=O)Nc3ccc(F)cc3F)cc2)n1,-9%,1.18,–
COc1cccc(-c2nn(-c3nc(-c4ccccc4)cc(C(F)(F)F)n3)c(-c3cccc(OC)c3)c2Cl)c1,38%,-3.81,–
CCc1nsc(N2CC(C)N(CC#N)C(C)C2)n1 (stereo unspecified),-3%,0.45,–
O=C(Cn1nnc2ccccc21)N(Cc1cccnc1)C1(C(=O)Nc2ccc(N3CCOCC3)cc2)CCCCC1,2%,-0.25,–
Cc1nc(CCNc2nc(-c3ccccn3)nc3c2CCNCC3)no1,-2%,0.27,–
Cc1cccc(CN2C[C@@H](O)C[C@H]2c2nnc3n2CCN(C(=O)C(C)C)C3)c1,4%,-0.68,–
Cn1c(-c2ccccc2)cn2cc(-c3ccc(Cl)cc3)nc12,54%,-1.03,–
O=C1CCCN1c1ccc(NCc2cccc(O)c2)cc1F,-2%,0.32,–
COc1ccccc1OCC(=O)Nc1cc(C)nn1-c1nc2c(c(=O)[nH]1)CCC2,1%,-0.14,–
COC(C)(C)CCC[C@H](C)CCNCC(C)(C)N1CCOCC1,1%,-0.18,–
NC(=O)c1ccc(C(=O)OC2CCCCCC2)cn1,3%,-0.42,–
CCN1CCN(c2c(CN(C(=O)Nc3cccc(F)c3)C(C)C)c(C)nn2-c2cccc(F)c2)CC1,3%,-0.41,–
COc1cccc(-c2nc(C)c(C(=O)Nc3cccc4[nH]ccc34)s2)c1,-1%,0.1,–
O=C(O)[C@H]1CCCN(c2nc(-c3ccsc3)nc3ccccc23)C1,-12%,2.15,–
COc1ccc([C@@H]2C=C(c3ccc(Cl)cc3)N=C3NC(N4C(=O)c5ccccc5C4=O)=NN32)cc1,-6%,0.61,–
CC(C)(C)[C@H]1CCc2c(sc(NC(=O)c3cc(-c4ccccc4)nc4ccccc34)c2C#N)C1,13%,-1.58,–
CCN(CC)c1ccc(C(=O)Nc2ccc3nc(N4CCCC4)cc(C)c3c2)cc1,73%,-6.69,–

Compound,% Inhibition,Z score,Z score (2 µM)
COc1ccc(CN2C[C@H]3CC[C@@H](C2)N(CC=C(C)C)C3)cc1CN(C)C,-17%,1.87,–
CCN(CC)Cc1cnc2c(C(=O)N(C)C3Cc4ccccc4C3)cnn2c1,-6%,0.83,–
Cc1cnc(C2CCOCC2)n1CC1CCN(C(=O)c2cccs2)CC1,-4%,0.55,–
COc1ccc(C2CC(c3ccc(C)cc3)n3ncnc3N2C(=O)c2ccccc2)cc1 (stereo unspecified),32%,-3.62,–
Cc1ccc(C(=O)c2nocc2C(=O)c2cccnc2)cc1,1%,-0.19,–
COc1ccc(-c2c[n+](-c3ccc(Cl)cc3)c3n2CCCCC3)cc1,64%,-6.22,–
C[C@@H](C(=O)Nc1nnc[nH]1)c1ccc2c(c1)[nH]c1ccc(Cl)cc12,-7%,0.71,–
CC(C)c1nccn1CC(=O)NC(C1CC1)C1CC1,1%,-0.12,–
CCc1c(C)nc(C)nc1N1CC[C@H](NC(=O)c2cc(C)on2)[C@@H](O)C1,8%,-1.41,–
Cc1ccc(NC(=O)Cc2nnc(-c3ccc4ncccc4c3)o2)c(Cl)c1,-6%,0.57,–
O=C(Nc1nc2cccc(Cl)c2o1)c1cccc(F)c1,89%,-8.47,–
O=S(=O)(Cc1ccc(OC(F)(F)F)cc1)Nc1cccnc1-n1cccn1,2%,-0.39,–
O=C(NCC1CCOCC1)c1ccc(-c2ccc(C(F)(F)F)cn2)cc1,1%,-0.21,–
O=S(=O)(c1ccc(F)c(Cl)c1)N1CC[C@H](Oc2ccncc2Cl)C1,72%,-13.57,–
O[C@@H](CN1CCC(c2ccn[nH]2)CC1)C(F)(F)F,27%,-3.09,–
COc1ccc(OC)c([C@H]2N(Cc3ccc(F)cc3)CCCN2Cc2ccccc2Cl)c1,-3%,0.37,–
CCn1c(N)c(-c2nc3ccccc3[nH]2)c(=O)c2ccccc21,-1%,0.15,–
COc1ccccc1-c1cn[nH]c1-c1ccc(OCc2cc(C)ccc2C)cc1O,0%,0,–
O=C(NC1CC1C1CCCCC1)N1CCCN(C2CCOCC2)CC1 (stereo unspecified),-16%,1.42,–
COc1ccc(C(=O)N2CCN(C(=O)c3cccnc3)[C@@H](C(=O)N[C@H]3CCCNC3=O)C2)cc1,-7%,1.08,–
